Our source for the AC50 and outcome values is PubChem BioAssay (EPA / NIEHS).

A word on the AC50: it is the midpoint of the concentration-response curve, whichever way the signal moves.

Activity calls are given as the source filed them. The calls were made as follows: active = hit-call score of the fitted dose curve at least 0.9, where 1 is the maximum; inactive = score below 0.9.

Read-out in the test: UDP glucuronosyltransferase (UGT1A1), UGT1A1 (gene 54658)
The experiment in a line: LTEA_HepaRG_UGT1A1: Life Technologies and Expression Analysis (LTEA) Assay for UDP glucuronosyltransferase (UGT1A1) using HepaRG (AID 2283538). The settings on record: mRNA level, 48 h; actives raise or lower the signal. On the procedure:
LTEA_HepaRG is a cell based, multiplexed-readout assay that uses HepaRG, a human liver cell line, with measurements taken at 48 hours after chemical dosing on a 96-well plate.LTEA_HepaRG_UGT1A1 is one of 102 assay component(s) measured in the LTEA HepaRG cell culture assay. It is a marker of Steatosis/NR mediated metabolism.Data from the assay component LTEA_HepaRG_UGT1A1 was analyzed into 1 endpoint. This assay endpoint, LTEA_HepaRG_UGT1A1, was analyzed with bidirectional fitting relative to DMSO as the negative control and baseline of activity. Using a type of inducible reporter, measures of mRNA induction for gain or loss-of-signal activity can be used to understand regulation of transcription factor activity. To generalize the intended target to other relatable targets, this assay endpoint is annotated to the transferase intended target family, where the subfamily is glucuronosyltransferase.
A total of 1060 chemcials from the ToxCast library were tested in eight-point concentration-response experiments. Cell culture and cytotoxicity assays were conducted at Thermo Fisher Scientific's Custom Services facility (Madison, WI). A single lot of human HepaRG cells (Thermo Fisher Scientific, Frederick, MD) was used for the cell culture experiments. 96-well format collagen type I coated plates of human HepaRG cells were prepared using established methods. Briefly, cryopreserved HepaRG cells were thawed, plated at a density of approximately 100,000 cells/well in HepaRG Thaw, Plate, and General Purpose media (HPRG770, Thermo Fisher Scientific), and incubated for 48 hours. 0.5% DMSO was selected as vehicle control to balance the requisite need of DMSO in HepaRG cultures to maintain differentiation (for example, baseline metabolism, proportions of hepatocytes vs. cholangiocytes), while enabling further hepatic receptor pathway activation (for example, PXR and CAR) in response to chemical exposure. 48 hours after plating, the culture medium was replaced with HepaRG Serum-Free Incudtion Media. Cells were exposed to each test chemical in duplicate and maintained in CO2 incubators for another 48 hours. Chemical plates were thawed to room temperature and 200x concentrations of treatment groups were prepared. 8-point conentration-reponse curves were made with the highest exposure at 100 uM, followed by half-log dilutions, all in 0.5% DMSO. Each test plate contained variouse controls, induction positive controls (1mM phenobarbital), cytotoxicity positive controls ([…] aflatoxin B1), vehicle controls (0.5% DMSO), and total lysis controls (0.5% DMSO). Cell morphology images were taken using an Essen IncuCyte FLR automated microscope, with six 96-well plates imaged in about 24 minutes. Images were captured and exported and JPEG files. Spent culture media was transfered to black-well plates for the LDH assay, and remaining media was sorted at -80 C for later use. Cells were treated with RLT buffer and frozen until shipped for gene expression analysis. Total RNA was isolated from the cell suspension in 75 uL of Buffer RLT (Qiagen, Germantown, MD 20874) by Quintiles/Expression Analysis (Durham, NC) using a custom isolation procedure. Total RNA from each plate well was transferred to a preamplification plate. Fluidigm's 96.96 Dynamic ArrayTM (Fluidigm, Amsterdam, the Netherlands) technology was used for gene expression analyses by quantitative reverse transcription polymerase chain reaction (qRT-PCR, performed by Quintiles/Expression Analysis, Durham, NC)89. Standard TaqManTM Assays (Applied Biosystems/ThermoFisher Scientific, Foster City, CA) were used to assess the expression of 93 genes selected based on their selectivity and sensitivity to important hepatic receptors known to be modulated by environmental chemicals; importance in human hepatocyte functionality; and hepatotoxicity. […]
As for `O=C(c1ccccc1)c1ccccc1`, the AC50 is 4.85 µM (active).
`CN(C)CCOC(c1ccccc1)c1ccccc1`: the result was inactive.
The same measure, in the same setting: then `CC(=O)Nc1ccc(O)cc1`, with “inactive”; and `CCCCC=O`, with “inactive”.
Take `O=C(CCCN1CCC(O)(c2ccc(Cl)cc2)CC1)c1ccc(F)cc1`: the AC50 is 79.3 µM (active).
Consider `O=C1NS(=O)(=O)c2ccccc21`, for which the call was inactive.
Consider `Cc1[nH]nc2c1N=C(c1ccccc1Cl)c1cc([N+](=O)[O-])ccc1N2`, for which the molecule was called inactive.
Consider `CN(Cc1cnc2nc(N)nc(N)c2n1)c1ccc(C(=O)N[C@@H](CCC(=O)O)C(=O)O)cc1`, for which the result was inactive.
As for `N=C(N)c1ccc(OCCCCCOc2ccc(C(=N)N)cc2)cc1`, the AC50 was 4.48 µM (active).
Same read-out and setting: then `CS(=O)(=O)c1ccc([C@@H](CC2CCCC2)C(=O)Nc2cnccn2)cc1Cl`, with 12.2 µM (active).
Turning to `CCCCC(CC)C(=O)O` (stereo unspecified), the outcome was inactive.
Same read-out and setting: for `CCC(C)c1ccccc1O` (stereo unspecified) the value was “inactive”.
Turning to `CCCCc1oc2ccccc2c1C(=O)c1cc(I)c(OCCN(CC)CC)c(I)c1`, the AC50 is 60.7 µM (active).
For `OCC(CO)(CBr)CBr`, the outcome was inactive.
As for `CCCCCCCCCCCCOS(=O)(=O)O`, the AC50 was 91.7 µM (active).
The same measure, in the same setting: for `CCCCCCCCCCCCCCC` the value was 19.8 µM (active).
